Experimental data from PubChem BioAssay AID1159580 (chemical genetic matrix, 2015).
Where “and” joins values, the source holds several entries; their conditions need not be identical. Equal values may be shown once. Hit rate of the full screen: of about 5,500 compounds, about 2,000 (36%) were called active. Another 18% or so got no clear call; they are omitted. Rule as the data show it: active = normalized growth mostly below about 0.91 (no sharp cut-off); inconclusive = no clear call, values can overlap the other calls; inactive = mostly above about 0.92. This is one part of the list.

Test: chemical genetic growth profiling, strain panel (AID 1159580);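 also: tested at 20 µM; growth read once vehicle control cultures reached saturation at 30 °C; 1 = growth at the plate median or of vehicle wells; lower values mean less growth of the strain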
Conditions: S. cerevisiae deletion strains, growth OD

Measured: normalized growth

O=c1[nH]c(=O)n(C2C[C@H](O)[C@@H](CO)O2)cc1C(F)(F)F (stereo partly specified)
inactive: locus YAL013W, strain DEP1, hits give low values 0.992 | locus YAL021C, strain ccr4, hits give low values 0.999 | locus YAL026C, strain drs2, hits give low values 0.973 | locus YAL030W, strain snc1, hits give low values 0.979 | locus YBL061C, strain skt5, hits give low values 0.974 | locus YBR009C, strain hhf1, hits give low values 0.981 | locus YBR021W, strain FUR4, hits give low values 0.968 | locus YBR023C, strain chs3, hits give low values 0.983 | locus YBR171W, strain sec66, hits give low values 0.965 | locus YBR229C, strain ROT2, hits give low values 0.986 | locus YBR231C, strain swc5, hits give low values 0.976 | locus YBR279W, strain paf1, hits give low values 0.98 | locus YCL011C, strain gbp2, hits give low values 0.954 | locus YCL016C, strain dcc1, hits give low values 0.972 | locus YCL029C, strain bik1, hits give low values 0.971 | locus YCL069W, strain vba3, hits give low values 0.994 | locus YCR088W, strain abp1, hits give low values 0.973 | locus YDL005C, strain med2, hits give low values 0.964 | locus YDL035C, strain GPR1, hits give low values 0.986 | locus YDL040C, strain nat1, hits give low values 0.976 | locus YDL074C, strain BRE1, hits give low values 0.97 | locus YDL101C, strain DUN1, hits give low values 0.987 | locus YDL134C, strain PPH21, hits give low values 1 | locus YDL185W, strain tfp1, hits give low values 0.962 | locus YDL192W, strain arf1, hits give low values 0.981 | locus YDR001C, strain nth1, hits give low values 0.947 | locus YDR069C, strain doa4, hits give low values 0.95 | locus YDR101C, strain arx1, hits give low values 0.981 | locus YDR137W, strain rgp1, hits give low values 0.901 | locus YDR150W, strain NUM1, hits give low values 0.996 | locus YDR159W, strain sac3, hits give low values 0.947 | locus YDR162C, strain NBP2, hits give low values 0.984 | locus YDR195W, strain ref2 0.922 | locus YDR297W, strain sur2, hits give low values 0.969 | locus YDR318W, strain mcm21, hits give low values 0.987 | locus YDR334W, strain swr1, hits give low values 0.964 | locus YDR335W, strain msn5, hits give low values 0.96 | locus YDR388W, hits give low values 0.975 | locus YDR392W, strain spt3, hits give low values 1 | locus YDR502C, strain sam2, hits give low values 0.979 | locus YEL003W, strain gim4, hits give low values 0.979 | locus YEL037C, strain rad23, hits give low values 0.984 | locus YEL061C, strain CIN8 (second series), hits give low values 0.952 | locus YEL061C, strain CIN8, hits give low values 0.995 | locus YER015W, strain faa2, hits give low values 0.972 | locus YER016W, strain bim1, hits give low values 0.978 | locus YER110C, hits give low values 0.966 | locus YER111C, strain swi4, hits give low values 0.976 | locus YER155C, strain BEM2 (second series), hits give low values 0.957 | locus YER155C, strain BEM2, hits give low values 0.984 | locus YER167W, strain BCK2, hits give low values 0.945 | locus YFR010W, strain ubp6, hits give low values 0.953 | locus YGL078C, strain dbp3, hits give low values 0.966 | locus YGL086W, strain mad1, hits give low values 0.979 | locus YGL167C, strain pmr1, hits give low values 0.968 | locus YGL173C, strain kem1, hits give low values 0.98 | locus YGL227W, strain vid30, hits give low values 0.946 | locus YGL240W, strain doc1, hits give low values 1 | locus YGL248W, strain PDE1, hits give low values 0.978 | locus YGL253W, strain hxk2, hits give low values 0.972 | locus YGR078C, strain PAC10, hits give low values 0.997 | locus YGR135W, strain pre9, hits give low values 0.969 | locus YGR229C, strain SMI1, hits give low values 0.963 | locus YGR252W, strain gcn5, hits give low values 0.971 | locus YHR013C, strain ard1, hits give low values 0.923 | locus YHR027C, strain rpn1, hits give low values 0.958 | locus YHR030C, strain SLT2, hits give low values 0.985 and 1.02 | locus YHR079C, strain IRE1 (second series), hits give low values 0.974 | locus YHR079C, strain IRE1, hits give low values 1.03 | locus YHR094C, strain hxt1, hits give low values 0.983 | locus YHR129C, strain ARP1, hits give low values 0.987 | locus YHR142W, strain chs7, hits give low values 0.922 | locus YHR200W, strain rpn10, hits give low values 0.985 | locus YIL066C, strain RNR3, hits give low values 0.986 | locus YIL073C, strain SPO22, hits give low values 0.967 | locus YIL125W, strain kgd1, hits give low values 0.968 | locus YIR030C, strain dcg1, hits give low values 0.969 | locus YJL092W, strain hpr5, hits give low values 0.962 | locus YJL095W, strain BCK1 (second series), hits give low values 0.962 | locus YJL095W, strain BCK1, hits give low values 0.969 and 1.01 | locus YJL115W, strain asf1, hits give low values 0.928 | locus YJL129C, strain trk1, hits give low values 0.916 | locus YJL134W, strain LCB3, hits give low values 0.987 | locus YJL154C, strain vps35, hits give low values 0.975 | locus YJL164C, strain tpk1, hits give low values 0.968 | locus YJL166W, strain qcr8, hits give low values 0.953 | locus YJL168C, strain set2, hits give low values 0.987 | locus YJL187C, strain SWE1 (second series), hits give low values 0.982 | locus YJR043C, strain POL32, hits give low values 0.973 | locus YJR066W, strain TOR1, hits give low values 0.963 | locus YJR075W, strain HOC1, hits give low values 0.991
